In the supplement of paper PMC11732987, “Enantioselective OTUD7B fragment discovery through chemoproteomics screening and high-throughput optimisation” (Communications Chemistry, 2025):

Experiments:
Experiment in all cases: log2 ratio of Biotin-Ahx-Ub-VS probe labelling (fragment/DMSO); higher = less target engagement (more negative = stronger competition), active = hit call of the paper (q ≤ 0.05, log2 ratio ≤ -1)
Details in all cases: compound concentration: 200 uM; treatment time: 3 h
OTUD6B = biological target: T1, OTUD6B (UniProt Q8N6M0)
T1 sequence (whole entry): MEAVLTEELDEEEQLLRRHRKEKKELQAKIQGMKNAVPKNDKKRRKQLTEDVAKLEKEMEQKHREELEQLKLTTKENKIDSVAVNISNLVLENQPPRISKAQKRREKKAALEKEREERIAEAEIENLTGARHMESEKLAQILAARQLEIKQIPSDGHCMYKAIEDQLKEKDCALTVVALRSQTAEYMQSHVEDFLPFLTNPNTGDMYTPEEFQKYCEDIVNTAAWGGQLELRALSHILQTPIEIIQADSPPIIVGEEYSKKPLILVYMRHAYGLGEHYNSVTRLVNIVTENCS
How it was run: (§1)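 HEK293T lysate (495 µg per sample, in Tris/CHAPS/IGEPAL buffer with protease inhibitors) was exposed in triplicate for 3 h to fragment at 200 µM or to vehicle, then to Biotin-Ahx-Ub-VS at 0.5 µM final for 1 h. Labelled DUBs were enriched on NeutrAvidin, digested with LysC and trypsin, and analysed by diaPASEF LC-MS/MS. Spectronaut label-free quantities were normalised to the global median, and values are average log2 ratios of fragment over vehicle from an unpaired t-test. Only proteins with ≥2 unique peptides were used.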

OTUD7B = biological target: T2, OTUD7B (UniProt Q6GQQ9)
T2 sequence (whole entry): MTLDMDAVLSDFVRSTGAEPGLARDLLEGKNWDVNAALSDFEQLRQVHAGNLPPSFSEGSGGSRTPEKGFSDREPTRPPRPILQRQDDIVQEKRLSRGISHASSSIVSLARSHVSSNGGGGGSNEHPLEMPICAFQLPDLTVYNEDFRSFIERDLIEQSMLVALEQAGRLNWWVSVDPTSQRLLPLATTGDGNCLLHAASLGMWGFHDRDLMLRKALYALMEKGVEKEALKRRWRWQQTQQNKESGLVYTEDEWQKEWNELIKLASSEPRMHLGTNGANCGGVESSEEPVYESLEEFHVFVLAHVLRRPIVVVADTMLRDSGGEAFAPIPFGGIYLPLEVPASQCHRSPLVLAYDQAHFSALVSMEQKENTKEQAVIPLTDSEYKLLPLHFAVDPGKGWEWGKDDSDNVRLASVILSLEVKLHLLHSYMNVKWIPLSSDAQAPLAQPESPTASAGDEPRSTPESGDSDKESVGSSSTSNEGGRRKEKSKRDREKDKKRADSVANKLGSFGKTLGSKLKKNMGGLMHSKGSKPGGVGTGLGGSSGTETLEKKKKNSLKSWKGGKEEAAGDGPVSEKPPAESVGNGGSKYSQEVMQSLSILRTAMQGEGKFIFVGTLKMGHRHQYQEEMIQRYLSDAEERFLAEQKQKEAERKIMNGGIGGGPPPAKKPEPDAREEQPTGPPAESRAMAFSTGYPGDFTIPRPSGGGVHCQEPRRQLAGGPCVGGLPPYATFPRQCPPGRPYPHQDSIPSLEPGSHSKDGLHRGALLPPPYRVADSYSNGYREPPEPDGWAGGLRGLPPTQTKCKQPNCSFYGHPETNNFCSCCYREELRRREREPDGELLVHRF
How it was run: as §1

PRPF8 = PRPF8 (UniProt Q6P2Q9)
How it was run: as §1

PSMD7 = biological target: T3, PSMD7 (UniProt P51665)
T3 sequence (whole entry): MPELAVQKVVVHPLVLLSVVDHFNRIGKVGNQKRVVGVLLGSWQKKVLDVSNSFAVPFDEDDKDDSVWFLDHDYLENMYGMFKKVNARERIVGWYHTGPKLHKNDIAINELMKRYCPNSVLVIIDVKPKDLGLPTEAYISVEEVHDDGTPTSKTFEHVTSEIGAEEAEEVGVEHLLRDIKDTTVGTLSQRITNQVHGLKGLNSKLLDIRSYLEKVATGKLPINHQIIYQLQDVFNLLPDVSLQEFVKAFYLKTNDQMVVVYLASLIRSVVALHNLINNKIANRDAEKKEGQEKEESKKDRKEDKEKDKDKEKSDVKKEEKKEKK
How it was run: as §1

UCHL1 = UCHL1 (UniProt P09936)
Sequence of UCHL1 (P09936 whole entry, looked up): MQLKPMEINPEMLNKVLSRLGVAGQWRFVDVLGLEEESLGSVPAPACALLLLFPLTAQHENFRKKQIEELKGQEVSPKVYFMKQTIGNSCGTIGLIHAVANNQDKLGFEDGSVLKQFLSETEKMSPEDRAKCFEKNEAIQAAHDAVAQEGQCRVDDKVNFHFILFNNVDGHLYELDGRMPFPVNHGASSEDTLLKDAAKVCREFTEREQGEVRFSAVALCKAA
How it was run: as §1

UCHL3 = biological target: T4, UCHL3 (UniProt P15374)
T4 sequence (whole entry): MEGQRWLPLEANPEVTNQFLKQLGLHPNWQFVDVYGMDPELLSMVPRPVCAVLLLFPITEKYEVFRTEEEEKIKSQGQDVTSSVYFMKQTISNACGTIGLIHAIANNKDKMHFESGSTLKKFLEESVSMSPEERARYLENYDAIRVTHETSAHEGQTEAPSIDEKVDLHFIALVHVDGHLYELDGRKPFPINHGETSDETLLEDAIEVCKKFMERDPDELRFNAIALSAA
How it was run: as §1

UCHL5 = biological target: T5, UCHL5 (UniProt Q9Y5K5)
T5 sequence (whole entry): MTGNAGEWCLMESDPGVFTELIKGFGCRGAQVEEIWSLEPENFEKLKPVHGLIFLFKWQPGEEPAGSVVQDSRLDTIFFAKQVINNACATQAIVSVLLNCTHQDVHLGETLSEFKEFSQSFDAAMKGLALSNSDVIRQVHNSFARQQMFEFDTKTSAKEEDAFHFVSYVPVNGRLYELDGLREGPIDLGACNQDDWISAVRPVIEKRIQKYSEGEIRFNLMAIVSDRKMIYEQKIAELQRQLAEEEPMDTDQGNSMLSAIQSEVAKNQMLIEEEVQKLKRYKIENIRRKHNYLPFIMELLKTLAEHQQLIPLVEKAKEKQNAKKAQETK
How it was run: as §1

USP10 = USP10 (UniProt Q14694)
Sequence of USP10 (Q14694 whole entry): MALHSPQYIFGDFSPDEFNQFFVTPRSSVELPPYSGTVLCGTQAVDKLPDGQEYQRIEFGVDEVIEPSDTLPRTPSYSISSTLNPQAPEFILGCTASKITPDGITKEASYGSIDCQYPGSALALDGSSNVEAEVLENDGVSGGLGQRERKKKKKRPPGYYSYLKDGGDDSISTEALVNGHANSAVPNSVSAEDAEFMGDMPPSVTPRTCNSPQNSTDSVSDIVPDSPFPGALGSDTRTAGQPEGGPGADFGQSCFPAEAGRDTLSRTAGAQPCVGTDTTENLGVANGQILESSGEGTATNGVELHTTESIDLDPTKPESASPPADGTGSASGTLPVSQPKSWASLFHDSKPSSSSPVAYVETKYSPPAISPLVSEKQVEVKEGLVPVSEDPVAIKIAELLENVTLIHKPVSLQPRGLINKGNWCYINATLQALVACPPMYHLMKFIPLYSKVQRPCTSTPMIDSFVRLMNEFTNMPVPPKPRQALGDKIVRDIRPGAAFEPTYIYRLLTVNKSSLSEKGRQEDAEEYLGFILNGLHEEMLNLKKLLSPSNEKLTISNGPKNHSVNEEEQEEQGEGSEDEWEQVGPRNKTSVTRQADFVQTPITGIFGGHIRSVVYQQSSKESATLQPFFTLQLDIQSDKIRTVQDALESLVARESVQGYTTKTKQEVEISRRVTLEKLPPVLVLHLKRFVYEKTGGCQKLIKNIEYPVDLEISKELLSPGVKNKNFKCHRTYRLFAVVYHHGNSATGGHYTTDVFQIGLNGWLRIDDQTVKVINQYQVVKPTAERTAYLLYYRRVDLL
How it was run: as §1

USP15 = biological target: T6, USP15 (UniProt Q9Y4E8)
T6 sequence (whole entry): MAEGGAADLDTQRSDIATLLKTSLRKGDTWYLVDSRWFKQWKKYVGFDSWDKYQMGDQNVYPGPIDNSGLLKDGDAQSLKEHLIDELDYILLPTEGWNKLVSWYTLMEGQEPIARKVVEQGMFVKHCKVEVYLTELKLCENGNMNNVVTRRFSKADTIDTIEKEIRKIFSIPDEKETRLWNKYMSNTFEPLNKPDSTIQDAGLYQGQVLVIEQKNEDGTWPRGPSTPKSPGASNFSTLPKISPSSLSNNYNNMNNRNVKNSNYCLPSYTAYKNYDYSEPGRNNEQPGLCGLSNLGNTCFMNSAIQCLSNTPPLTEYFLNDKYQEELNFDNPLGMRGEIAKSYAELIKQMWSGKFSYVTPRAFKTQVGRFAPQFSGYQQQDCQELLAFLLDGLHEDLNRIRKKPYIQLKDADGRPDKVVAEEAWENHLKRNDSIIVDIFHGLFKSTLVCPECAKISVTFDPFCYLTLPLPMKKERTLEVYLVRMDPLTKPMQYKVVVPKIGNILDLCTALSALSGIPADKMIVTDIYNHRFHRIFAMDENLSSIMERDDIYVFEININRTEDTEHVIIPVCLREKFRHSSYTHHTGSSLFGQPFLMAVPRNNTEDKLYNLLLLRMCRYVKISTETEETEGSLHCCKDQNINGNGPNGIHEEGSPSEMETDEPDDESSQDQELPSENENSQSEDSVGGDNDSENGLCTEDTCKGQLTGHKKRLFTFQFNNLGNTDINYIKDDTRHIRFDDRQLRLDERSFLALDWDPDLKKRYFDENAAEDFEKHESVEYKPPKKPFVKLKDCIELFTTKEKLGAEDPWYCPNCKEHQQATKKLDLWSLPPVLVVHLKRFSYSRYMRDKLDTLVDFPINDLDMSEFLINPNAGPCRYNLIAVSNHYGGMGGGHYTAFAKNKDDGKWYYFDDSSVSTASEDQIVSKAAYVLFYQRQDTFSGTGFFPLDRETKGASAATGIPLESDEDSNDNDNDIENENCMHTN
How it was run: as §1

USP16 = USP16 (UniProt Q9Y5T5)
Sequence of USP16 (Q9Y5T5 whole entry, looked up): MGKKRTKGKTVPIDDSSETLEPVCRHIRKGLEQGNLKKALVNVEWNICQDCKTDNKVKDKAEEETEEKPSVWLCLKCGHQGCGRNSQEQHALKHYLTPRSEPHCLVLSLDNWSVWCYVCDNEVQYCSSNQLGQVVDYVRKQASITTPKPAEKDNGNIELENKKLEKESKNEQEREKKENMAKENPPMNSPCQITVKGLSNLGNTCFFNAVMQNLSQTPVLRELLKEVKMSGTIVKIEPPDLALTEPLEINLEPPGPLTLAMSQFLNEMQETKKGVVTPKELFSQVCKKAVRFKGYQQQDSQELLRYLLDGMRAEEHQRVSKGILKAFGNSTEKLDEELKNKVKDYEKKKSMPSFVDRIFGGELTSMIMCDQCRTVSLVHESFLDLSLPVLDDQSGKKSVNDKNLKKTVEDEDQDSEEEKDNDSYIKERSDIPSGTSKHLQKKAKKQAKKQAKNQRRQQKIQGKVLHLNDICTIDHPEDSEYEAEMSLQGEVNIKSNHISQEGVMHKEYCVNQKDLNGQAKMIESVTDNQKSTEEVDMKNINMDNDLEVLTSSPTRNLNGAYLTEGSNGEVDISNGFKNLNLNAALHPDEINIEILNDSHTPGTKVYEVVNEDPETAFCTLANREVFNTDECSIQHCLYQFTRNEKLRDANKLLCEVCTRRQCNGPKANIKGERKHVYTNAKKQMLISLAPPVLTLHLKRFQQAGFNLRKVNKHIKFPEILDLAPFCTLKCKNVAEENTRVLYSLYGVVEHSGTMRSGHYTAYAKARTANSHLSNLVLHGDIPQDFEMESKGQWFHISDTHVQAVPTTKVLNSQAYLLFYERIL
How it was run: as §1

Measured: log2 ratio of Biotin-Ahx-Ub-VS probe labelling

Cc1ccc(N(C(=O)CCl)C2C=CS(=O)(=O)C2)cc1 (stereo not given)
inactive: OTUD6B 0.181 | OTUD7B -0.0624 | PRPF8 0.0782 | PSMD7 -0.0467 | UCHL3 0.419 | UCHL5 -0.13 | USP10 -0.0181 | USP15 -0.145 | USP16 0.19
active: UCHL1 -1.28
